Positions count from the first letter of the chain named. Whole data set: some 24,000 sequences, median “enrichment r” near 0.99, cut for the highest 2% near 3.7. Shown is part of a subset that was picked to be rich in the highest values.
B1: chr5:10264850:10264851:+_ENSG00000150753_ENST00000503026|hu_hu|FALSE|FALSE (ssRNA)
RNA: GGGAGUUCUACAGUCCGACGAUCUUCUCAAUGUCUUCAUUCUUCAGAUUCUCCAGGCUUACGAAUGUCAUCAAUCUUCAAAAUCAUUCUAACCAUUUGUGUUGCAAGAGAUAUCUGUUGCUUUUUGCCAAUCAAGGUUUCUAUCAACAGAGGAUUGAGCAUCA
B2: chr4:34514055:34514056:+_ENSMUSG00000028291_ENSMUST00000084299|mus_mus|motif|central (ssRNA)
RNA: GGGAGUUCUACAGUCCGACGAUCCUGGGGAGGAGGUGCAGCAAUAAACAUUUGUUAAAAAGACUGAUAGAAUAAAUAAAACGGCCAAAAAAUAAUAAAGAAAAUCAUAUAAACCCAUUCUGAAACCCCAAGAAAAGUCCUGAACAACAGAGGAUUGAGCAUCA
B3: chr4:34514055:34514056:+_ENSMUSG00000028291_ENSMUST00000084299|mus_mus|FALSE|FALSE (ssRNA)
RNA: B2 RNA with G82U, G83A
B4: chr12:75046761:75046762:+_ENSMUSG00000021109_ENSMUST00000021530|mus_mus|FALSE|FALSE (ssRNA)
RNA: GGGAGUUCUACAGUCCGACGAUCAUAUAGAAAAUAUAAAUAGACUGCUGAGCCACCAGUGUCCAAAAAUAACCAACAGAAACAAAAACCCAACAAACAACAACAACUGAACAAAAACAUUAACAAUCAAAAGGAAUGAGAUUACAACAGAGGAUUGAGCAUCA
B5: chr6:13786029:13786030:-_ENSMUSG00000048216_ENSMUST00000115492|mus_mus|FALSE|FALSE (ssRNA)
RNA: GGGAGUUCUACAGUCCGACGAUCAAAAACUCUCCAAUAGCAGGCCACCAGGUAGGGACCCCACAAGGUUAGGAAGAGGAAAGUCAUUAUAUAAAACAUUCUGCUGAUUCUUUUCUCCAUUUUGAACUCAUCCAAGACCAAUAGCAACAGAGGAUUGAGCAUCA
B6: 85396044_85398007_762_3pUTR_ENSMUSG00000021549_ENSMUST00000109552|mouse|control|control (ssRNA)
RNA: GGGAGUUCUACAGUCCGACGAUCCACCAAUGUAGUAAUCACCACACAUAGCAAUAAUCCUAAAAUGAUUGACAACAUUUGUCUGACUAAGGAAUGAAAGUACAAAGGACCCCGGCCUCCGAUCACUCUCUCUUAUAAGAUAGCCAACAGAGGAUUGAGCAUCA
B7: chr2:166767530:166767531:+_ENSMUSG00000002718_ENSMUST00000002790|mus_mus|FALSE|FALSE (ssRNA)
RNA: GGGAGUUCUACAGUCCGACGAUCAAAUAUUUCUUGUAAUGCUAGUGCCCCAUACUUAAUGCAAUAUAAGUUAAUAAACACUAAGAAACUCUUGAUAAACUUGGUGGUCUUGGAGUUUUGCAGUCUCUGGAAUAGUAGAAUGAACAACAGAGGAUUGAGCAUCA
B8: chr9:115598534:115598535:+_ENSG00000148158_ENST00000374232|hu_mus|motif|central (ssRNA)
RNA: GGGAGUUCUACAGUCCGACGAUCCAGCUUAUAGCCUCCGGUGACGUGCUUGACUGACUCACCCACUCUGCUCAGCAAUGCGGUCCCUUGCUUCUUGUAGGCAUUCAGGUCCUUAGCAGUGAGGAACACAUUGAAGUGUUCAUUCAACAGAGGAUUGAGCAUCA
B9: chr8:41682716:41682717:-_ENSMUSG00000039431_ENSMUST00000048898|mus_hu|motif|central (ssRNA)
RNA: GGGAGUUCUACAGUCCGACGAUCCACAUCGCUGAGCUGCCAGUAAUGAUUAGGGAGGCCCAUCCGCGUGUAUUCUUCACGGAGAUCGAUCAGCACCCAGCCUUGCUCUCUUUCUUCUUUAUCCAGCAUGGGGUUGAAUGAAAACAACAGAGGAUUGAGCAUCA
B10: 34871406_34871526_3634_3pUTR_ENSMUSG00000037503_ENSMUST00000047534|mouse|control|control (ssRNA)
RNA: GGGAGUUCUACAGUCCGACGAUCAUGGUGGUGGGUUUGCUUCUCCAGAGUCAAGGAGCUUACAGUUUCCAAUACUCCACAACUCUAAACUGCAAGCAGCAGCAGCCGAGGAAGGAAGGCCCCUAGCCUCAGGGACGGCAGCAGCAACAGAGGAUUGAGCAUCA
B11: chr15:100311029:100311030:-_ENSMUSG00000044636_ENSMUST00000061457|mus_mus|motif|central (ssRNA)
RNA: GGGAGUUCUACAGUCCGACGAUCGCCUGGUCUACAUAGCAAGUCCCAGGCCAGCCAGGGCUGUUUAGCAACACACUGCCGGAAAAAAAAAAAAGAAAAAAGAAAAGAAAAGAAAAGAAAAGAAAAGAAAAGAAAAGAAAAGAACAACAGAGGAUUGAGCAUCA
B12: chr15:100311029:100311030:-_ENSMUSG00000044636_ENSMUST00000061457|mus_mus|FALSE|FALSE (ssRNA)
RNA: B11 RNA with G80U, G81A
B13: chr2:104430758:104430759:+_ENSMUSG00000027176_ENSMUST00000028599|mus_mus|motif|central (ssRNA)
RNA: GGGAGUUCUACAGUCCGACGAUCGGGACUACAACGUACGCACCAGCCGGCAAAGGGAAGCUAGAAAAGGAAAAUUAAACGGAAGGCAAACCCCACCAAAACCAGGAACACUACCCCUGUCCCUCAGAGCCAAAGCCGCCGCCACAACAGAGGAUUGAGCAUCA
B14: chr12:86311719:86311720:-_ENSMUSG00000042350_ENSMUST00000043169|mus_hu|FALSE|FALSE (ssRNA)
RNA: GGGAGUUCUACAGUCCGACGAUCGACUGCCAAAGGACGCCCCAGGAUCCCGAGCCGGGGGUUGCAGCGCGACGAAGUUCCACCUCCGCUGUCCUGGGAAGGGGCGGCAGCACUCAGCAGAAGACGGGCUCCCCACUCUCCCACCAACAGAGGAUUGAGCAUCA
B15: chr18:64617603:64617604:-_ENSMUSG00000024588_ENSMUST00000025484|mus_mus|FALSE|FALSE (ssRNA)
RNA: GGGAGUUCUACAGUCCGACGAUCGCGGGAGGCACACUGGAAGCCAGUUUGGCCUACAUAGGGCAAGCGAGAAAUAAGAUAAAAUAAGAUAAAACACAGGCAAGAGAGAAAUCACAGUUUGUGCCCAGACAAACGUGGCUUCUGCAACAGAGGAUUGAGCAUCA
B16: chr3:38349274:38349275:-_ENSMUSG00000044864_ENSMUST00000156038|mus_mus|FALSE|FALSE (ssRNA)
RNA: GGGAGUUCUACAGUCCGACGAUCAAAUGACCAAGUACAGCAAGCAGGCUGGCUACAGCACCCUGGUCAGCCUGGUCCUCGCCAGAAGCUGUUUUUGUUCUACUUUAAAUCAGUUAAUAAUAAAAACAAAACAAAAGGGAAAAACAACAGAGGAUUGAGCAUCA
B17: chr9:108469239:108469240:-_ENSMUSG00000070283_ENSMUST00000074208|mus_hu|FALSE|FALSE (ssRNA)
RNA: GGGAGUUCUACAGUCCGACGAUCGGGAAGCUCAACGGGCGGACAGCGCAGCGAGGGUCGCGCUCGGUACAAGCUACGUAGCGCGAGAGCGGUGGCCAUGGCUGACCAACGCGCGGCGAAGUCGUCACCGGCGCCGUUAGUCCCCAACAGAGGAUUGAGCAUCA
B18: 91351710_91351830_385_5pUTR_ENSMUSG00000055013_ENSMUST00000027521|mouse|control|control (ssRNA)
RNA: GGGAGUUCUACAGUCCGACGAUCAAGAAAAAGAAAAAGAAAAAGAAAAGAACGCUGAGGAUGAAGCAGUAGAGGGGCUCAGUUCAUAGCAGGGACCAGCGUCCCGGGUCAGCGGGCCGUCCGGGAAGACCGCGGCGCCAUGGACAACAGAGGAUUGAGCAUCA
B19: chr4:140556289:140556290:+_ENSMUSG00000036622_ENSMUST00000037055|mus_mus|mus_mus_mus_hu_False|8_78 (ssRNA)
RNA: GGGAGUUCUACAGUCCGACGAUCGAUGGAGCUCACCAGGCCCCCUUUUGCCGUGCAGAACCCUGUCCGGGUCACCACUGCCAGGACGUGCGGUCCCACAUAGGCCCGGGCCUGCAAGAUGAGGGUCCCACAGAAGAGUGUGUGCAACAGAGGAUUGAGCAUCA
B20: chr7:23239867:23239868:+_ENSG00000136243_ENST00000258742|hu_hu|FALSE|FALSE (ssRNA)
RNA: GGGAGUUCUACAGUCCGACGAUCCCCAAAACCAGCAGGGCUUCCAGAAGAGGCAGCAGCAAAUCCAGAGUUUGUUUUAAAACUAAAGUUCUGAGCAUUAUCACUGCUGCUGUUAUUGACUGGAAAGCCUGGCGACAUAAAUGUCAACAGAGGAUUGAGCAUCA
B21: chr4:155540527:155540528:-_ENSMUSG00000041936_ENSMUST00000154494|mus_hu|FALSE|FALSE (ssRNA)
RNA: GGGAGUUCUACAGUCCGACGAUCGCCUGGACGGAAGGGAGGCCGGGCCAGCAGUCCCUCCGGCCAACACUCAGGCAAGAAAAUCAUAUCAAAAAGCAACAAGUUUACAAAAAUAGAAAAUAAUUACAGCGGGCGCGGGGCUCUCAACAGAGGAUUGAGCAUCA
B22: chr2:181041410:181041411:-_ENSMUSG00000027581_ENSMUST00000103045|mus_hu|FALSE|FALSE (ssRNA)
RNA: GGGAGUUCUACAGUCCGACGAUCAGCAUGAAGCUGGGGGCGGGGGUGGGGGAGGAGGAACAAAAGUUGCAUCUAGACAGAGGUGAACGAAACAAAACCAAAACCCGAACGUGUUCUGUCGCAGGAUGGGCGCCGCCCGUCCCGCAACAGAGGAUUGAGCAUCA

The binders below were run against T1, UNK ZnF1-3 (human, UniProt Q9C0B0 31-174) (assay: nsRBNS (natural sequence RNA bind-n-seq); RBNS binding buffer (assumed for nsRBNS): 25 mM Tris pH 7.5, 150 mM KCl, 3 mM MgCl2, 0.01% Triton X-100, 500 ug/ml BSA, 20 U/ml SUPERase-In, 4 C; UNK is unkempt and MSI1 is Musashi-1; names of the RNAs are library labels; protein concentration not given here; high values mean tight binding).
T1 sequence: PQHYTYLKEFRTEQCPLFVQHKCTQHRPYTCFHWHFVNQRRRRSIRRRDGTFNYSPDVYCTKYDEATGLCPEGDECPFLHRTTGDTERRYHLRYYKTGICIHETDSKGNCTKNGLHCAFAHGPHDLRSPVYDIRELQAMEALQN

Q: Which binding signal does the source give for B1 here?
A: 0.579 enrichment R

Q: B2 was tested. Which binding signal did it give?
A: 15.2 enrichment R

Q: Which binding signal does the source give for B3 here?
A: 8.55 enrichment R

Q: B4 was tested. Which binding signal did it give?
A: 3.57 enrichment R

Q: With B5 as the binder, how does the binding signal read?
A: 1.71 enrichment R

Q: For B6, which binding signal is on record?
A: 0.49 enrichment R

Q: How did the binding signal turn out when B7 was run?
A: 1.05 enrichment R

Q: For B8, which binding signal is on record?
A: 0.691 enrichment R

Q: For B9, which binding signal is on record?
A: 1.07 enrichment R

Q: B10 was tested. Which binding signal did it give?
A: 1.48 enrichment R

Q: Which binding signal does the source give for B11 here?
A: 4.43 enrichment R

Q: With B12 as the binder, how does the binding signal read?
A: 4.34 enrichment R

Q: With B13 as the binder, how does the binding signal read?
A: 2.17 enrichment R

Q: Which binding signal does the source give for B14 here?
A: 1.33 enrichment R

Q: B15 was tested. Which binding signal did it give?
A: 3.43 enrichment R

Q: Which binding signal does the source give for B16 here?
A: 0.882 enrichment R

Q: How did the binding signal turn out when B17 was run?
A: 0.446 enrichment R

Q: Which binding signal does the source give for B18 here?
A: 4.11 enrichment R

Q: With B19 as the binder, how does the binding signal read?
A: 1.02 enrichment R

Q: For B20, which binding signal is on record?
A: 0.668 enrichment R

Q: For B21, which binding signal is on record?
A: 4.13 enrichment R

Q: B22 was tested. Which binding signal did it give?
A: 3.3 enrichment R

From paper PMC12136788
